GPR151 ag = activators of human GPR151; Q8TDV0; PathHunter beta-arrestin GPR151 cells, luminescence; activation, % at 11.2 µM; 650,000 tested, 1% active; in the data active means activation above about 4.9%
MITF primary = blocks human microphthalmia-associated transcription factor; O75030; AlphaScreen MITF homodimerization, bead proximity signal; inhibition, % at 2.6 µM; 650,000 tested, 0.91% active; AID 1259374; in the data active means inhibition above about 50%
FBW7 activator = activators of human E3 ligase FBW7 | Q969H0 | AlphaScreen FBW7–phospho-cyclin E peptide binding, activator screen | normalized activity (activation), % at 26.1 µM | 650,000 tested, 0.13% active; in the data active means normalized activity above about 1.9%;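 further: purified mutant Fbw7 with reduced substrate affinity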
Target sequence (Q969H0 whole entry, looked up): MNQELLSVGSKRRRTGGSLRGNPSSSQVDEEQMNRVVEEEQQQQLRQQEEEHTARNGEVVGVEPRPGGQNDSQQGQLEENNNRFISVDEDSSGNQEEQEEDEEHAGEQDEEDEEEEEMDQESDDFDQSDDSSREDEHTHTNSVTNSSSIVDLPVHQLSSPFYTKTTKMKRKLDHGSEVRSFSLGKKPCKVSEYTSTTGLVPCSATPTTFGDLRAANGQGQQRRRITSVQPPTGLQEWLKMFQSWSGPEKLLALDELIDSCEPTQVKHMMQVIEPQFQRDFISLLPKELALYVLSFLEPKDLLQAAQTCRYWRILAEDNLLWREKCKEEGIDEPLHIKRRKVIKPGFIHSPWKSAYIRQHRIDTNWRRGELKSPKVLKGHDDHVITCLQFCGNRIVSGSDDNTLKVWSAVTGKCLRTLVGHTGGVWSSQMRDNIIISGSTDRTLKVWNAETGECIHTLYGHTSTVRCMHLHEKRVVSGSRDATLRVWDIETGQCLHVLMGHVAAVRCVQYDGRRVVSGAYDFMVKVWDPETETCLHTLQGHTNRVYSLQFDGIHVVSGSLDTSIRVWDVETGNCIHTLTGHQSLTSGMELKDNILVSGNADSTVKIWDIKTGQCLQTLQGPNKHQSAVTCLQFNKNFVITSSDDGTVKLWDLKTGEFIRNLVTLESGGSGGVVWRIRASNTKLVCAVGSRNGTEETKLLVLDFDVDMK
TEAD-YAP block = TEAD-YAP interaction inhibition; HEK-TIYL cells, TEAD-Gal4/YAP UAS-luciferase luminescence; inhibition, % at 9.12 µM; 640,000 tested, 1.4% active; in the data active means inhibition above about 32%
MITF confirm = human MITF inhibition, confirmation | shares compounds with MITF primary | inhibition, % at 2.6 µM | AlphaScreen MITF homodimerization, biotin/His-MITF beads | 4,700 tested, 16% active;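 active means inhibition above a cutoff derived from the DMSO control wells, cut at about 28% in these data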;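 further: inhibitors lower the bead chemiluminescence by keeping MITF from dimerizing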
AlphaScreen DR = AlphaScreen optical interference, dose response counter-screen. 480 tested, 6% active. AlphaScreen optical interference counterscreen, cell-free. shares compounds with MITF primary. IC50, µM; call rule not given here
AlphaScreen intf2 = AlphaScreen optical interference, counter-screen | AID 1259376 | shares compounds with MITF primary | inhibition, % at 2.6 µM | 4,700 tested, 7.6% active | LysRS AlphaScreen counterscreen, signal interference, triplicate;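 active means inhibition above a cutoff derived from the DMSO control wells, cut at about 30% in these data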
Numbers stand for hits; . = inactive; / = not tested or not shown; ! = not active in a repeat. Compounds with a hit are over-represented: about 3.5% of the library has one in this group of screens.

SMILES | GPR151 ag | MITF primary | FBW7 activator | TEAD-YAP block | MITF confirm | AlphaScreen intf2 | others
CCc1nc2ccccc2c(NC(=O)CN2CCCC2)c1C | . | 65 | . | . | . | .
C=CCNC(=S)N(C1CCS(=O)(=O)C1)N(C)C (stereo not given) | . | . | . | . | / | /
O=C(Cn1cnc2sc3c(c2c1=O)CCCC3)NCCCC(=O)N1CCN(c2ccccn2)CC1 | . | . | . | . | / | /
Cc1sc2nc(CNCc3ccco3)[nH]c(=O)c2c1-c1ccccc1 | . | 58 | . | . | . | .
CSc1nnc2nc3c(nn12)c1ccccc1n3C | . | . | . | . | / | /
O=C(c1cccc(N2C(=O)CCC2=O)c1)N(CCn1cccn1)c1nc2ccc(F)cc2s1 | . | . | . | . | / | /
COC(=O)COc1ccc(S(=O)(=O)NCCc2ccccc2)cc1 | . | . | . | . | / | /
CCC(c1nnnn1C1CCCC1)N1CCN(c2ccc(F)cc2)CC1 (stereo not given) | . | . | . | . | / | /
COc1ccc(C2SCC(C(=O)O)N2C(C)=O)cc1OC (stereo not given) | . | 51 | . | . | . | .
CC(NCc1ccc([N+](=O)[O-])cc1)C1COc2ccccc2O1 (stereo not given) | . | 62 | . | . | . | .
CCCN1CCN(C(=O)c2nn(-c3cc(OC)cc(OC)c3)c(=O)c3ccccc23)CC1 | . | 65 | . | . | . | .
COc1ccc(S(=O)(=O)N2CCC(N3CCN(c4ccccc4F)CC3)CC2)cc1 | . | 52 | . | . | . | .
CC(=O)N1CCC[C@H]1C(=O)N1CCC2(CC1)CC2C(=O)Nc1cc(C)cc(C)c1 (stereo not given in full) | . | . | . | . | / | /
Oc1ccc(N2CCN(CC(O)COCc3ccccc3Cl)CC2)cc1 (stereo not given) | . | 56.0 | . | . | . | .
CCc1ccccc1NC(=O)C(CC)Sc1nc2ccsc2c(=O)n1Cc1ccccn1 (stereo not given) | . | . | . | . | / | /
O=C(c1cccnc1)N1CCN(Cc2cccc3ccccc23)CC1 | . | 51.1 | . | . | . | .
COc1cccc(CN2CCN(Cc3cccc(Cl)c3)CC2)c1OC | . | 73 | . | . | . | .
CN(C)CCCOc1ccccc1-c1ccccc1 | . | 52.6 | . | . | . | .
CCn1c(C)[n+](CC)c2ccc(Cl)cc21 | . | 57 | . | . | . | .
CCOC(=O)c1c(NC(=O)CSc2nnc(-c3ccco3)o2)sc(C(C)=O)c1C | . | . | . | . | / | /
COc1ccccc1OCC#CCNC1CCCC1 | . | 55 | . | . | . | .
COc1ccccc1Nc1nc(-c2ccncc2)cs1 | . | . | . | . | / | /
O=C1c2ccc([N+](=O)[O-])cc2C(=O)N1c1cc(Br)c(O)c(Br)c1 | . | 69 | . | . | 75 | . | AlphaScreen DR=.
Nc1ccc(C(=O)OCC(=O)Nc2ncc(Cl)cc2Cl)cc1[N+](=O)[O-] | . | . | . | . | / | /
Cc1ccc(S(=O)(=O)N/N=C/c2ccc(OC(C)C(=O)O)cc2)cc1 (stereo not given) | . | . | . | . | / | /
SMILES | GPR151 ag | MITF primary | FBW7 activator | TEAD-YAP block | MITF confirm | AlphaScreen intf2 | others
O=C(N/N=C\C=C\c1ccccc1)c1cccc(Br)c1 | . | . | . | . | / | /
NC(=O)NC(=O)Nc1ccc(Cl)cc1 | . | . | . | . | / | /
Cc1ccc(O)c(SC(C)(C)Sc2cc(C)ccc2O)c1 | . | . | . | . | / | /
CSc1cccc(NC(=O)C2C3C=CC4(O3)C2C(=O)N(CCC2=CCCCC2)C4C(=O)NC2CCCC(C)C2C)c1 (stereo not given) | . | . | . | . | / | /
O=[N+]([O-])c1ccccc1CN1CCN(c2ccccn2)CC1 | . | 54 | . | . | . | .
CCOc1c(O)ccc(/C=C2\C(=O)Nc3ccc(Br)cc32)c1[N+](=O)[O-] | . | 64.6 | . | . | . | .
O=C(CN1C(=O)COc2ccc(Cl)cc21)NC1CCCCCC1 | . | . | . | . | / | /
COc1ccc(-c2cn3c(n2)sc2cc(C)ccc23)cc1 | . | . | . | . | / | /
COc1ccc2c(c1)C(C)=CC(C)(C)N2C(N)=S | . | 71.5 | . | . | 64.9 | 53.7
CCOC(=O)N1CCC(N2CCC3(CC2)CC3C(=O)NCCCc2ccncc2)CC1 (stereo not given) | . | . | . | . | / | /
O=C(c1cccc2ccccc12)N1CCN2C(=O)[C@@H]3CSCN3C(=O)[C@H]2C1 | . | . | . | . | / | /
COc1ccc(NC(=O)/C(=C/c2cccc([N+](=O)[O-])c2)NC(=O)c2cccs2)cc1 | . | . | . | . | / | /
COc1cccc(CN2CCC(N3CCN(c4ccccc4F)CC3)CC2)c1 | . | 73 | . | . | . | .
Cc1ccc(C(=O)CN2C(=O)C(C)(C)Oc3ccc(C(=O)N4CCOCC4)cc32)cc1 | . | . | . | . | / | /
N/C(=N\OC(=O)c1ccccc1)c1ccc(Cn2cc(C(F)(F)F)ccc2=O)cc1 | . | 54 | . | . | . | .
Oc1ccc(CCNc2ccnc(Nc3ccc4ncccc4c3)n2)cc1 | . | . | . | . | / | /
O=C(c1ccncc1)N1CCN(Cc2cccc3ccccc23)CC1 | . | 67.4 | . | . | . | .
CN(C)c1nc(-c2ccccn2)nnc1-c1ccccc1 | . | 102 | . | . | 107 | 100
CCn1cnc2c(Nc3ccc(C)cc3C)ncnc21 | . | . | . | . | / | /
CC1CC(C)CN(c2ncnc3c2c(-c2ccccc2)cn3-c2ccc(F)cc2)C1 (stereo not given) | . | . | . | . | / | /
COc1ccc(-c2cnn3ccc(NCc4cccnc4)nc23)cc1OC | . | 55 | . | . | . | .
Cc1cc(C)cc(Nc2ncnc3c2c(-c2ccccc2)cn3-c2cccc(C(F)(F)F)c2)c1 | . | . | . | . | / | /
Cc1ccc(C)c(OCCCCNCCO)c1C | . | 56 | . | . | . | .
Cc1ccc(NC(=O)Cn2c(C)nc3sc4c(c3c2=O)CCCC4)cc1Cl | . | . | . | . | / | /
COCc1cc(C)nc(SCCN(C)C)c1C#N | . | 51.2 | . | . | . | .
SMILES | GPR151 ag | MITF primary | FBW7 activator | TEAD-YAP block | MITF confirm | AlphaScreen intf2 | others
COc1ccc(CN2CCN(Cc3ccc(OC)c(OC)c3)CC2)c(OC)c1 | . | 66.3 | . | . | . | .
COc1ccc(S(=O)(=O)N(CC(=O)N2CCOCC2)c2ccc(Cl)cc2)cc1 | . | . | . | . | / | /
COCCCNCCCCOc1ccc(C(C)C)c(C)c1 | . | 58.5 | . | . | . | .
COc1ccc2cc3c(N)nn(C(=O)c4ccccc4F)c3nc2c1 | . | . | . | 55.0 | / | /
CC(C)c1ccc(OCCOCCN2CCN(C)CC2)cc1 | . | 59 | . | . | . | 31
COCC(=O)N1CCN(Cc2nc3ccccc3[nH]2)CC1 | . | 58 | . | . | . | .
O=C(CCc1nnc(-c2ccccc2)o1)NCc1ccsc1 | . | . | . | . | / | /
C1=CC2CC1CC2CN1CCN(CCCc2ccccc2)CC1 (stereo not given) | . | 70.2 | . | . | . | .
Cc1ccccc1CSc1ncccc1C(=O)N1CCN(c2cccc(Cl)c2)CC1 | . | . | . | . | / | /

Screening data from PubChem BioAssay.
